Here are results for six molecules from PubChem BioAssay.

Assay [1] can be described thus: compound effects on lung adenocarcinoma cell viability – A549, calcein-AM fluorescence, 48 h, basal, profiling panel (AID 1162). Also: test concentration not given here. The settings on record: higher = more signal.
The nature of assay [2]: compound effects on differentiated 3T3-L1 adipocyte viability – cell-based, 3T3-L1 adipocytes, calcein-AM fluorescence, 48 h, basal, profiling panel (AID 1163). Also: test concentration not given here. The following applies: 3T3-L1 adipocytes viability, higher = more signal.
Assay [3] in a line: compound effects on hepatocellular carcinoma cell viability – HepG2, calcein-AM fluorescence, 48 h, basal, profiling panel (AID 1164). Also: test concentration not given here. The following applies: higher = more signal.
A short description of assay [4]: compound effects on multiple myeloma cell viability – MM1S, calcein-AM fluorescence, 48 h, basal, profiling panel (AID 1165).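 Also: viability of MM1S multiple myeloma cells under basal unstimulated conditions; test concentration not given here.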 The following applies: higher = more signal.
Assay [5] is described as follows: calcein-AM signal in unstimulated myeloma cells – cell-based, calcein-AM fluorescence, 48 h, PK04 Diversity Set, profiling panel (AID 1166).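 Also: cells grown under basal conditions without added stimulus; test concentration not given here.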 The settings on record: RPMI8226 myeloma viability, higher = more signal.
Assay [6] can be described thus: JC-1 mitochondrial signal, unstimulated HepG2 cells – cell-based, JC-1 fluorescence, 24 h, 100 nL compound, profiling panel (AID 1167). Also: test concentration not given here. The settings on record: HepG2 mitochondrial potential, higher = more signal.
Assay [7] is described as follows: JC-1 mitochondrial signal, unstimulated adipocytes – cell-based, JC-1 fluorescence, 3T3-L1 adipocytes, 24 h, 100 nL compound, profiling panel (AID 1168). Also: test concentration not given here. The following applies: JC-1 mitochondrial fluorescence, higher = more signal, called active from +8 up or from −8 down.
Assay [8] is described as follows: JC-1 mitochondrial signal, unstimulated myeloma cells – cell-based, JC-1 fluorescence, RPMI8226, 24 h, 100 nL compound, profiling panel (AID 1169). Also: test concentration not given here. The following applies: JC-1 mitochondrial potential fluorescence, higher = more signal.
Assay [9] can be described thus: JC-1 mitochondrial signal, unstimulated MM1S myeloma – cell-based, JC-1 fluorescence, 24 h, 100 nL compound, profiling panel (AID 1170). Also: test concentration not given here. The following applies: MM1S mitochondrial potential, higher = more signal.
The nature of assay [10]: resazurin metabolic signal in A549 cells – cell-based, resazurin fluorescence, 24 h, PK04 Diversity Set, profiling panel (AID 1171). Also: test concentration not given here. The settings on record: A549 viability, higher = more signal, called active from +8 up or from −8 down. (The colour change of resazurin is a common sign of viable cells or microbes.)
A short description of assay [11]: resazurin metabolic signal in HepG2 cells – cell-based, resazurin fluorescence, 24 h, PK04 Diversity Set, profiling panel (AID 1172). Also: test concentration not given here. The settings on record: HepG2 viability, higher = more signal.
Assay [12] in a line: budding yeast growth changes without added modifier – OD600, strain BY4716, 24 h, basal condition, primary screen (AID 1173). The following applies: S. cerevisiae BY4716 growth, OD600, 24 h; higher = more signal, called active from +8 up or from −8 down.
A short description of assay [13]: viability profiling in MM1S myeloma cells – cell-based, resazurin fluorescence, basal, 24 h, PK04 Diversity Set, profiling panel (AID 1174). Also: test concentration not given here. The settings on record: higher = more signal, called active from +8 up or from −8 down.
In assay [14] the target is Dihydroorotate dehydrogenase (quinone), mitochondrial (Plasmodium falciparum (isolate 3D7)) (UniProt Q08210). Description: inhibition of P. falciparum DHODH – biochemical, C-terminal His tag, absorbance 600 nm, primary screen (AID 1175).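 Also: recombinant parasite enzyme with a five histidine tag at its C terminus; test concentration not given here.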 The settings on record: PfDHODH enzyme, DCIP absorbance 600 nm; higher = more signal, called active from +8 up or from −8 down.
Assay [15] can be described thus: inhibition of PAO1 biofilm formation – strain PAO1, LB-PBS medium, absorbance 600 nm, primary screen (AID 1176). Also: test concentration not given here. The following applies: P. aeruginosa PAO1 growth/biofilm, A600, 12 h; higher = more signal.
The nature of assay [16]: growth modulation of vineyard yeast isolate – strain RM11-1a, OD600, basal, 24 h, primary screen (AID 1177).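 Also: cultures grown under basal conditions with no added stressor; test concentration not given here.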 The settings on record: S. cerevisiae RM11-1a growth, OD600, 24 h; higher = more signal, called active from +8 up or from −8 down.
Assay [17] is described as follows: growth of efflux-deficient E. coli DRC39 – strain DRC39, OD650, 24 h, E. coli filamentation inducers, primary screen (AID 1178).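 Also: growth measured as culture turbidity by optical density at 650 nm; test concentration not given here.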 The settings on record: E. coli DRC39 acrAB, higher = more signal, called active from +8 up or from −8 down.
Assay [18] can be described thus: growth of efflux-deficient E. coli DRC39 – strain DRC39, OD650, 48 h, E. coli filamentation inducers, primary screen (AID 1179).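 Also: screen aims at cell division blockers that make cells filament.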 The settings on record: E. coli DRC39 delta-acrAB growth, higher = more signal, called active from +8 up or from −8 down.
Assay [19] in a line: viability profiling in RPMI8226 myeloma cells – cell-based, resazurin fluorescence, basal, 24 h, PK04 Diversity Set, profiling panel (AID 1180).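 Also: RPMI8826 multiple myeloma cell line at 5000 cells per well; test concentration not given here.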 The settings on record: higher = more signal.
Assay [20] concerns the target E3 ubiquitin-protein ligase XIAP (Homo sapiens) (UniProt P98170). The assay can be described thus: small molecules binding XIAP protein – biophysical, small-molecule microarray, fluorescence 635 nm, primary screen (AID 1181).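 Also: score merges 667 nm emission and signal to noise over triplicate slides.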 The settings on record: higher = more signal.

Each structure is given as a SMILES string. Several values for one entry are separate records, joined by “and”; a condition that tells them apart may be missing. Equal values may be shown once. Activity calls are given as the source filed them. Unless noted, no rule for the calls is given here.

Chain of E3 ubiquitin-protein ligase XIAP (Homo sapiens) (P98170 whole entry, looked up): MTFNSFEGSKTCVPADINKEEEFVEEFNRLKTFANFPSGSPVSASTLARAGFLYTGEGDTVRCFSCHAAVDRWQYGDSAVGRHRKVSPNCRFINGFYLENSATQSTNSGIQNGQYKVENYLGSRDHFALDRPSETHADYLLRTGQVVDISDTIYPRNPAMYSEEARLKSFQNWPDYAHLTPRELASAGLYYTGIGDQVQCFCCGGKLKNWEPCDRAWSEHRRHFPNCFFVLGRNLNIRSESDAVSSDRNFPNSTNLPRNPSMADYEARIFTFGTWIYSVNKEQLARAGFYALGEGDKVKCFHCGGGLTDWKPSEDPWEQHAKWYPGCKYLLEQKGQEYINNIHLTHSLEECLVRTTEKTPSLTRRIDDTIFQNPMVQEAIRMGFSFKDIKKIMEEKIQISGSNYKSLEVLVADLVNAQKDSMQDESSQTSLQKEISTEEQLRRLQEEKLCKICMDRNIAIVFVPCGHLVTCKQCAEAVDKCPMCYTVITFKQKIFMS
Chain of Dihydroorotate dehydrogenase (quinone), mitochondrial (Plasmodium falciparum (isolate 3D7)) (Q08210 whole entry, looked up): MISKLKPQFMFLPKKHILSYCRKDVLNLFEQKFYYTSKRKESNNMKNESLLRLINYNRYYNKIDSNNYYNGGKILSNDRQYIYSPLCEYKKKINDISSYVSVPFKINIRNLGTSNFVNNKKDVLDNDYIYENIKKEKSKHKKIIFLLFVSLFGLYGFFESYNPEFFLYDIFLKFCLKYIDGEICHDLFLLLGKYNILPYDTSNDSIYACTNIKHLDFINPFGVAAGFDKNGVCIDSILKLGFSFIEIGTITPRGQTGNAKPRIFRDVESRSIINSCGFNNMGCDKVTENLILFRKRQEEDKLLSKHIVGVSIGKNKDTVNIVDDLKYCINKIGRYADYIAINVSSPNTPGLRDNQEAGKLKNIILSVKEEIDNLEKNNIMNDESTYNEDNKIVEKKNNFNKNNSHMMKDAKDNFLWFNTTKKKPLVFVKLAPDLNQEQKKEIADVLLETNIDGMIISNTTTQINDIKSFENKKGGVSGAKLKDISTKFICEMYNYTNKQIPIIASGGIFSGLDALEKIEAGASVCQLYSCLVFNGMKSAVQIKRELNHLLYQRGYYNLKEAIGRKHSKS

As for `C=CCN(C(=O)C1N(c2c(Cl)cccc2CO)C(=O)C2C(C(=O)O)C3C=CC21O3)C(C)(C)C` (stereo not given), the z-score in [1] is -0.875 and 0.96; in assay [2] it was 0.766 and -0.202; in assay [3] it was 0.613 and 1.78; in assay [4], 0.64 and 1.54; in [5] it was -0.224 and -0.394; in assay [6] it was -0.536 and 0.627. Besides, the z-score was -1.27 (inactive) and 1.46 (inactive) in [7]; -0.153 and 0.828 in assay [8]; 0.0478 and 1.11 in assay [9]; -0.289 (inactive) and 0.361 (inactive) in assay [10]; 0.0972 and 0.393 in assay [11]; 0.134 (inactive) and -0.493 (inactive) in assay [12]. Also, the z-score in assay [13] is -0.0453 (inactive) and 1.02 (inactive); in [15], -0.497 (inactive) and 0.053 (inactive); in assay [16], 0.42 (inactive) and -1.92 (inactive); in assay [17], 0.0114 (inactive) and 1.34 (inactive); in assay [18] it was -0.228 (inactive) and 1.65 (inactive); in assay [19] it was -0.338 and 0.957. Besides, the composite z-score in [14] is -0.395 (inactive) and -0.725 (inactive); in [20], -0.217 and -0.113.
As for `CCOC(=O)c1ccc(NC(=O)O[C@H]2[C@H](OC(=O)Nc3ccccc3)[C@@H](OC(=O)Nc3ccccc3)[C@@H](OC)O[C@@H]2CO)cc1`, the z-score in assay [1] is -1 and -2.09; in assay [2], 1.79 and 1.14; in [3] it was -1.92 and -2.54; in [4], -1.83 and -2.21; in assay [5], -1.56 and -2.49; in [6], -1.05 and -0.323. Besides, the z-score in assay [7] is 2.13 (inactive) and 0.661 (inactive); in [8] it was -0.464 and -0.37; in assay [9], -0.447 and -0.575; in assay [10] it was -3.35 (inactive) and -3.84 (inactive); in assay [11] it was -1.97 and -1.75; in assay [12] it was 2.09 (inactive) and 0.61 (inactive). For the same molecule, the z-score in assay [13] was -2.14 (inactive) and -3.07 (inactive); in assay [15], 1.94 (inactive) and 1.5 (inactive); in [16] it was 2.51 (inactive) and 2.87 (inactive); in assay [17], 0.028 (inactive) and 0.188 (inactive); in [18] it was -0.343 (inactive) and -0.714 (inactive); in assay [19] it was -1.82 and -1.87. Further, the composite z-score in assay [14] is 0.146 (inactive) and 0.755 (inactive); in [20], 0.39 and -0.146.
With `CC(C)=NOCc1ccc(-c2cn([C@@H]3COC[C@H]3O)nn2)cc1`, the z-score in assay [1] is 0.0524; in assay [2], 0.371; in assay [3] it was 0.239; in assay [4], -0.812; in [5], 0.176; in assay [6], -0.32. The z-score in assay [7] is -0.0926 (inactive); in assay [8], 0.169; in assay [9], 1.43; in [10], -0.207 (inactive); in [11], -0.203; in assay [12] it was 0.313 (inactive). Moreover, the z-score was 0.0429 (inactive) in assay [13]; -0.0691 (inactive) in [15]; -0.0292 (inactive) in assay [16]; 0.114 (inactive) in [17]; -0.0038 (inactive) in assay [18]; 0.106 in [19]. Moreover, the values for the composite z-score in assay [14] and in [20] were -0.478 (inactive) and 0.0049, respectively.
For the molecule `CCN1C(=O)[C@H]2[C@H]3[C@H](O)[C@H](O)CC(=NOC)[C@@H]3CC[C@H]2C1=O`, the z-score in assay [1] is 0.357; in assay [2], -0.344; in [3] it was -0.0225; in assay [4], -0.106; in [5] it was 0.887; in [6], 0.459. Also, the z-score in assay [7] was 1.7 (inactive); in assay [8] it was 0.0805; in assay [9], -0.218; in [10] it was -0.562 (inactive); in [11] it was 0.146; in assay [12] it was -1.88 (inactive). The z-score is 0.0831 (inactive) in assay [13]; 0.924 (inactive) in assay [15]; -0.458 (inactive) in assay [16]; 0.759 (inactive) in assay [17]; 0.953 (inactive) in assay [18]; 0.0325 in assay [19]. Besides, the composite z-score is -0.581 (inactive) in assay [14] and 0.487 in [20].
With `C=CC[C@@H](O)c1ccc(O)c(F)c1`, the z-score was -0.562 and 0.575 in assay [1]; 0.207 and 0.747 in assay [2]; -0.804 and -0.172 in assay [3]; -1.11 and 1.1 in assay [4]; -0.508 and -1.15 in assay [5]; -1.48 and -0.00596 in [6]. The z-score in assay [7] is -1.3 (inactive) and 1.47 (inactive); in assay [8], 0.345 and 0.642; in [9], -0.347 and 1.29; in assay [10], -0.694 (inactive) and 0.0466 (inactive); in assay [11] it was -0.0101 and 0.942; in assay [12], -0.898 (inactive) and -2.97 (inactive). Besides, the z-score in assay [13] was -0.87 (inactive) and 1.56 (inactive); in assay [15], 0.671 (inactive); in assay [16], 0.912 (inactive) and -1.83 (inactive); in [17] it was -0.046 (inactive) and 1.79 (inactive); in assay [18] it was -0.248 (inactive) and 1.06 (inactive); in assay [19] it was -0.511 and 0.864. The composite z-score in [14] was 0.672 (inactive) and -0.585 (inactive); in [20], -0.0884 and -0.042.
Consider `C=CCN(C(=O)C1N(CCOCCO)C(=O)C2C(C(=O)O)C3C=CC21O3)C(C)(C)C` (stereo not given), for which the z-score in assay [1] is -0.186 and -0.328; in [2], 0.0948 and -1.23; in [3], 0.108 and 0.442; in assay [4], 1.01 and 0.916; in assay [5] it was -0.114 and 0.817; in [6] it was -0.58 and -0.767. The z-score in assay [7] was -0.693 (inactive) and -0.523 (inactive); in assay [8], -0.691 and 0.591; in assay [9], 1.93 and 0.501; in [10], 0.161 (inactive) and -0.73 (inactive); in assay [11] it was 0.0542 and -0.741; in [12], -0.0565 (inactive) and 0.494 (inactive). The z-score in assay [13] was -0.2 (inactive) and -1.16 (inactive); in assay [15] it was -0.0558 (inactive) and 0.578 (inactive); in [16] it was -0.0478 (inactive) and -0.166 (inactive); in assay [17], -0.335 (inactive) and -0.685 (inactive); in [18], -0.664 (inactive) and -0.923 (inactive); in assay [19] it was -0.244 and -1.69. In addition, the composite z-score is 0.256 (inactive) and 1.36 (inactive) in assay [14]; 0.0009 and -0.0369 in assay [20].
